HIF-2a inh: blocks HIF-2a reporter activity | AID 624352 | inhibition, % at 18.8 µM | 0.72% of 360,000 active | 786-0 RCC cells HIF-2a reporter, luciferase luminescence, overnight;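 active means inhibition of the luminescence signal of 40% or more relative to plate controls, in a single-dose primary screen at 18.75 µM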
TROY signal inh: blocks TROY-dependent signaling in reporter cells; Q293 LMP1-TROYcd NF-kB luciferase reporter, 4 h; AID 1347056; inhibition, % at 10 µM; 0.98% of 360,000 active;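 active means compounds whose plate-normalised and pattern-corrected inhibition of the luciferase reporter signal at the single screening dose is 50% or more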
Peg3 promoter: reduces Peg3 promoter-driven luciferase expression in HeLa | AID 588405 | 1.7% of 360,000 active | HeLa PEG-Prom luciferase reporter, luminescence, overnight | inhibition, % at 20 µM;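 active means inhibition of at least 50% at 20 µM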
KKLEB tox: CF airway cell cytotoxicity counter-screen | 0.36% of 360,000 active | KKLEB CF airway cells viability, ATPlite luminescence, overnight; hits give low values; cells stimulated with P. aeruginosa culture filtrate | activity change (cytotoxicity), % at 5 µM;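 active means corrected activity change at or below -50% at 5 µM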
TWEAK Fn14 block: TWEAK-Fn14 signaling inhibition | TWEAK-stimulated Fn14 reporter cells, luciferase luminescence, 8 h | inhibition, % at 10 µM | 2% of 360,000 active; in the data active means inhibition above about 50%
CF NFkB inh: inhibitors of cystic fibrosis induced NF-kB; inhibition, % at 5 µM; KKLEB NF-kB-GFP reporter, PAF-induced, GFP fluorescence overnight; 0.86% of 360,000 active;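 active means at least 50% inhibition at 5 µM, scaled per plate between neutral and stimulator controls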;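 further: PAF is a Pseudomonas aeruginosa culture filtrate used as stimulus; plate controls were PAF-stimulated DMSO wells for no effect and unstimulated DMSO wells for full effect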
Active calls of the source: *; / = not tested or not shown. An excerpt weighted towards active compounds, which were near 4% of everything screened.

SMILES | HIF-2a inh | TROY signal inh | Peg3 promoter | KKLEB tox | TWEAK Fn14 block | CF NFkB inh
OC[C@@H]1CN(Cc2ccc(-c3ccccc3)cc2)C[C@H](n2cnc3c(NC4CCC4)ncnc32)O1 | -4.7 | 36.1 | 7.7 | -5.8 | 59.0* | 2.0
Cc1ccc(N(CCC(=O)N2CCOCC2)S(=O)(=O)c2ccccc2)cc1 | 1.2 | -12.1 | 9.0 | 28.7 | 5.2 | -20.9
CC(C)(C)NS(=O)(=O)c1cc(C(=O)O)ccc1Cl | 12.7 | 13.0 | 9.8 | 0.0 | -3.4 | 9.9
O=S(=O)(c1ccccc1)N1CCN(c2cc(-c3ccccc3)nc3ncnn23)CC1 | 10.3 | 32.3 | 14.5 | 9.1 | 70.3* | 14.7
CC(=O)Nc1ccc(S(=O)(=O)Oc2ccccc2N2C(=O)C3C4CCC(C4)C3C2=O)cc1 (configuration not stated) | 2.6 | -6.4 | 14.3 | 4.2 | -7.1 | -15.1
Nc1c(N(CCC2=CCCCC2)C(=O)Cc2ccc(F)cc2)c(=O)[nH]c(=O)n1Cc1ccccc1 | 3.3 | -7.8 | 6.8 | -9.9 | 12.9 | 26.7
CN(C)CCOc1nc(-c2ccccc2)nc2c1oc1ccccc12 | 2.3 | -45.7 | 99.8* | -0.1 | -53.4 | -67.0
[O-]/C(=C(\C(=S)Nc1cccc2ccccc12)[n+]1ccccc1)c1ccc(OC(F)F)cc1 | 7.7 | 81.6* | -4.4 | -3.2 | 42.9 | -7.2
COc1ccc(-n2c(=O)c(CCC(=O)N(C)Cc3ccccc3C)nc3ccccc32)cc1 | 22.2 | 22.6 | 18.9 | 1.4 | 0.4 | -2.5
O=C(Nc1ccc(N2CCOCC2)cc1)c1cn2ccccc2n1 | -1.1 | 23.9 | 23.2 | 2.2 | 67.7* | 0.5
COc1ccc(NC(=O)CSCc2cc(=O)n3c(C)csc3n2)cc1 | 0.9 | -21.4 | 5.4 | -7.8 | -15.8 | 0.0
CC(C)CC1NC(=O)N(CC(=O)N2c3ccccc3NC(=O)C2(C)C)C1=O (configuration not stated) | 20.0 | 0.5 | 11.1 | 6.5 | -29.9 | 16.8
Cc1ccc(NC(=S)Nc2ccc(C(C)C)cc2)cc1S(=O)(=O)N1CCCCCC1 | -91.4 | 16.8 | 19.0 | 2.4 | 67.3* | 16.2
COc1cccc(/C=N/n2c(C3CCCCC3)n[nH]c2=S)c1O | 8.3 | 11.5 | 8.6 | -15.4 | 60.3* | 14.6
COC(=O)C[C@@H]1C=C[C@H](NC(=O)Cc2ccccn2)[C@@H](CO)O1 | 3.6 | / | / | / | / | /
Cc1cccc(-c2cc3c(nn2)-c2ccccc2C3=O)c1 | -171.5 | -41.6 | -125.0 | 0.0 | 50.3* | -7.7
COc1ccc(N(Cc2ccccc2)N=O)cc1 | -31.4 | -49.8 | -23.9 | 5.5 | 2.3 | -5.9
CCN(CC(=O)NCc1cccs1)C(=O)c1ccc(-c2ccc(F)cc2)o1 | -5.4 | 11.6 | -0.7 | -3.0 | 79.9* | 14.3
O=C(c1n[nH]c(=O)c2ccccc12)N1CCOCC1 | 6.6 | / | -0.2 | 0.4 | 56.6* | -9.1
CC1(C(=O)NS(=O)(=O)c2ccc(F)cc2F)CCN1C(=O)CCc1ccc(Cl)cc1Cl (configuration not stated) | 5.9 | -17.2 | -7.8 | 0.5 | 6.5 | 11.5
CCOc1ccc(CCN2C(=O)c3ccc(C(=O)O)cc3C2=O)cc1OCC | 18.8 | -17.0 | 5.0 | -1.7 | 6.6 | 5.8
O=C1CC(Sc2nnnn2-c2ccccc2)C(=O)N1c1cccc(Cl)c1 (configuration not stated) | 39.5 | 8.7 | 115.9* | -14.9 | -13.9 | 44.9
FC(F)(F)c1cccc(NC(=S)N(CCCN2CCCC2)Cc2cccn2Cc2ccc(Cl)cc2)c1 | -21.0 | -2.4 | 105.5* | -16.8 | -48.7 | 36.3
Cc1ccc(C(c2c(NC(=O)c3ccco3)sc(C)c2C)N2CCOCC2)cc1 (configuration not stated) | 15.5 | 37.8 | 42.3 | -7.3 | 69.9* | -0.5
CC(C)c1ccc(S(=O)(=O)/N=C2/C=C(Sc3ncn[nH]3)C(=O)c3ccccc32)cc1 | 49.1* | 62.1* | 63.7* | -49.2 | 92.3* | 83.7*
SMILES | HIF-2a inh | TROY signal inh | Peg3 promoter | KKLEB tox | TWEAK Fn14 block | CF NFkB inh
COc1cc(O)cc(O)c1C(=O)/C=C/c1ccccc1 | 26.0 | 4.5 | 23.6 | -11.5 | 78.2* | 51.8*
O=C1NC[C@@H](CCCCN2C[C@H](Cc3ccc(O)cc3)N(CCC3CCCCC3)C(=O)C2=O)N(CCC2CCCCC2)C1=O | 3.0 | 14.5 | / | / | -2.1 | /
O=c1c2ccccc2sn1-c1cccc(Cl)c1 | -188.3 | 10.1 | -41.8 | -1.8 | 7.7 | 59.6*
N#Cc1c(-c2cccs2)nc(SCc2ccc(Cl)cc2)[nH]c1=O | 14.1 | 74.0* | 25.4 | -0.7 | 13.9 | 8.7
Cc1sc2ncnc(N3CCC(C(=O)Nc4ccccc4C(C)(C)C)CC3)c2c1C | 14.9 | 53.4* | 7.6 | -22.3 | 74.4* | 67.9*
COc1ccc(C(CCNCc2ccc(N(C)C)cc2)C(C)C)cc1 (configuration not stated) | 9.6 | 4.5 | 27.1 | -10.5 | -10.0 | 2.4
O=C(CCl)N(CCc1ccccc1)CCc1ccccc1 | -4.5 | 0.5 | 26.7 | -50.5* | 9.1 | 66.4*
COc1ccc(N2C(=O)C(C)(C)C2c2c(O)ccc3ccccc23)cc1 (configuration not stated) | 18.9 | 24.9 | 32.8 | -6.7 | 15.3 | 12.1
O=C(CC[C@H]1O[C@@H](n2cnc3c(NC(=O)c4ccccc4)ncnc32)[C@H](O)[C@@H]1O)NCc1ccc(OC(F)(F)F)cc1 | 1.2 | 12.8 | 6.3 | -3.1 | -13.8 | -17.9
CCCc1c(-c2ccc(F)cc2F)ncn1Cc1ccccc1OC | -2.6 | 16.8 | / | / | -14.4 | /
CCOc1ccc(-c2ccc(/C=C3/C(=N)N4C=CSC4=NC3=O)o2)c([N+](=O)[O-])c1 | 1.1 | 10.5 | 32.6 | -41.9 | 26.0 | 28.8
COc1ccc(-c2ccc(SCC(=O)N3c4ccccc4CC3C)nn2)cc1OC (configuration not stated) | -221.6 | -3.6 | -57.8 | -20.3 | 63.3* | 6.3
O=C(N/N=C/c1ccc2c(c1)OCO2)c1ccccn1 | -8.7 | 38.9 | -12.7 | -22.6 | 75.8* | 2.1
Cc1ccc(-c2nc(-c3ccccn3)no2)cc1[N+](=O)[O-] | -68.1 | 24.6 | -68.2 | -1.6 | 61.8* | -17.7
COc1ccc(CC(=O)Nc2ccc(-c3nnc(-c4ccccc4)o3)cc2)cc1OC | -19.8 | -28.7 | -61.4 | -1.4 | -1.4 | -13.0
CN(C)/C=C/C(=O)/C=C/c1ccc(Cl)cc1 | -176.7 | -67.1 | -152.3 | -9.3 | -19.6 | 23.0
O=C(N/N=C/c1ccc2c(c1)OCO2)c1ccc(NC(=O)c2ccc(F)cc2)cc1 | -21.5 | 8.0 | 13.4 | -7.8 | -8.1 | 14.9
O=C(Nc1cccc(O)c1)c1noc2c1CCCCC2 | -43.0 | 59.3* | 6.9 | -6.8 | 81.5* | 2.5
Cc1occc1C(=O)NC(C)CCc1ccccc1 (configuration not stated) | 0.8 | / | 3.5 | 6.5 | 51.8* | -2.7
COc1ccc(CCNc2oc(Cc3cccc4ccccc34)nc2C#N)cc1OC | 6.7 | 23.2 | 28.6 | -28.9 | 32.8 | 19.2
Cc1cc(/C=C(\C#N)C(=O)N2CCOCC2)c(C)n1C1CCCC1 | -100.7 | 73.7* | -64.9 | -5.9 | 73.7* | -6.1
CCOc1ccc2nc(NC3=NC(C)(C)C=C(C)N3)nc(C)c2c1 | -2.1 | 2.4 | 52.7* | -5.1 | -79.9 | -27.6

High-throughput results deposited in PubChem by Sanford-Burnham Center for Chemical Genomics.
